In the first test the target is RASGRP2. As to the kind of experiment: pooled miR-30 sensor sort-seq; sequence = guide strand. Particulars: shRNA.
TAGGAAACCATCTCCTCCCTGC: the sensor-assay potency score (higher = more potent) was determined as 0.463.

For the sequence TTTGCTGAGGATCATGAGCTGC, the sensor-assay potency score (higher = more potent) was -0.888.

TTCAAGTCAAACTCCGCTGGGA had a sensor-assay potency score (higher = more potent) of 0.724.

Sequence TTGTTGGTAGATGTGGAGCAGC had a sensor-assay potency score (higher = more potent) of -1.12.

The target of a further test is RASIP1. The description is as above. Particulars: shRNA.
On to TAGGTCTCAATCCTGGAGGCAT, for which the sensor-assay potency score (higher = more potent) was -0.489.

TCAACTGATCGAAGTCCCCGGG yielded a sensor-assay potency score (higher = more potent) of 0.0667.

TTGGAGAAGAAGAACAAGTAGC gave a sensor-assay potency score (higher = more potent) of -0.187.

Turning to TTCCAAGTCATTGCAGAGCTGT, the sensor-assay potency score (higher = more potent) is -0.369.

TTGACCTCGTTCCATCAGCGAG: the sensor-assay potency score (higher = more potent) is -1.71.

TGAATAGAGAGTCTTGGTGAGG gave a sensor-assay potency score (higher = more potent) of -1.22.

As to AAGAAGACTTGACAGAGGCTGC, the sensor-assay potency score (higher = more potent) amounted to 0.0487.

For TTGAATAGAGAGTCTTGGTGAG, the sensor-assay potency score (higher = more potent) was determined as 0.37.

TTTTCTGAGCGCTCCTTGCCTC: the sensor-assay potency score (higher = more potent) is -0.853.

With TTGGTCAGCCTCCTTCTCCATT, the sensor-assay potency score (higher = more potent) was -1.48.

Sequence TGGAGCAGCAGGAAGTAGGGGC yielded a sensor-assay potency score (higher = more potent) of 0.0878.

Sequence TTAGGCTGCTCCATGAAGCCTT displayed a sensor-assay potency score (higher = more potent) of -0.552.

The target in a further test is RASL10B. The description is as above. Particulars: shRNA.
Turning to TCCACGTAGCCGCACTTCCAGG, the sensor-assay potency score (higher = more potent) was -2.

Sequence TACAAAACTGACAGTGATCAGC gave a sensor-assay potency score (higher = more potent) of -0.715.

Sequence TTGACGTACTCAAAGCTGTCAA displayed a sensor-assay potency score (higher = more potent) of 0.000852.

Sequence TAGACCAGGATGTAGGCGTGGA registered a sensor-assay potency score (higher = more potent) of -0.176.

As for AACTCGTTGTACAAGAACTGGC, the sensor-assay potency score (higher = more potent) stood at 0.0656.

TAGGTTGTTGTGTCTCTGGGGG came in with a sensor-assay potency score (higher = more potent) of 0.276.

In the case of ATGTAGGCGTGGACACTCCGGA, the sensor-assay potency score (higher = more potent) is -0.908.

For the sequence TCGTTGTACAAGAACTGGCGCA, the sensor-assay potency score (higher = more potent) was -0.634.

In the case of TCGTAGACCAGGATGTAGGCGT, the sensor-assay potency score (higher = more potent) was found to be 0.139.

Take TTCTAAATCGGTACAAAACTGA: the sensor-assay potency score (higher = more potent) is -0.599.

For the sequence TTAATCAGGATAGTCTGAGATC, the sensor-assay potency score (higher = more potent) was -1.01.

Consider TAGCCGCACTTCCAGGTCTTGC, for which the sensor-assay potency score (higher = more potent) is -1.97.

The next test concerns the target RASSF2. Described as above. Particulars: shRNA.
For the sequence TAACTAAAATCAAAAGTCCTTG, the sensor-assay potency score (higher = more potent) is -0.812.

Turning to TATGGTTGTAGAAATGGCCGTT, the sensor-assay potency score (higher = more potent) was 1.03.

With TATCTTGTCCACATGGGACTAG, the sensor-assay potency score (higher = more potent) is 0.13.

Sequence TTCTGTTTCTCACCACTCGTAT showed a sensor-assay potency score (higher = more potent) of -0.432.

Consider TTTAAGTACCGGCATCTCGAAC, for which the sensor-assay potency score (higher = more potent) was -0.976.

The sequence TTCCCGATCTTCTTCCTCCTGG yielded a sensor-assay potency score (higher = more potent) of 0.559.

For TCTGCTGACTTCTACATCCAGC, the sensor-assay potency score (higher = more potent) was -0.516.

Take TTCTCCATTAGGAACACTTTGG: the sensor-assay potency score (higher = more potent) was -1.02.

With TATTTATCTTGTCCACATGGGA, the sensor-assay potency score (higher = more potent) is -0.838.

For the sequence TTCGTTGTCATCCTGCATCTGC, the sensor-assay potency score (higher = more potent) came out at 0.418.

The sequence TACATGTGAAAGTATCAGGTAG yielded a sensor-assay potency score (higher = more potent) of -0.041.

As to TTTGTGTCTAAATGTTTCCATG, the sensor-assay potency score (higher = more potent) is -1.27.

Source of the values: the OligoGym collection.
Note: reference of the scale not given here.
